Experimental data: PubChem BioAssay (Tox21)
Results filed as inconclusive are left out. The source made the active and inactive calls. Unless noted, calls come from the whole dose curve; as a rule, active = well fitted curve in the direction sought with a large enough effect in the repeat runs; inconclusive = weak or mixed curves; inactive = no such curve, though single readings can be large; an effect the other way counts as inactive or inconclusive.

How the values were obtained:
[1] = qHTS assay to identify aromatase inhibitors - cell viability counter screen (AID 743084);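 note: cells stimulated with testosterone during compound exposure; nearly all actives have a fitted effect of over 55% in size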
[2] = molecular target: Aryl hydrocarbon receptor (Homo sapiens) (UniProt P35869); experiment: qHTS assay to identify small molecule that activate the aryl hydrocarbon receptor (AhR) signaling pathway (AID 743085);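 note: HG2L7.5c1 human HepG2 liver cells with stably integrated DRE-driven firefly reporter; series mostly up to about 70 µM; nearly all actives have a fitted effect of over 15% in size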
Summary of the method: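 24 h compound exposure, 37C, HepG2-derived HG2L7.5c1 cells with DRE-responsive luciferase. Readouts: fluorescence viability, then luminescence at room temperature after 30 min.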

[3] = qHTS assay to identify small molecule that activate the aryl hydrocarbon receptor (AhR) signaling pathway - cell viability counter screen (AID 743086);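 note: HepG2 liver cells carrying the AhR DRE luciferase reporter; series mostly up to about 70 µM; nearly all actives have a fitted effect of over 45% in size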
Summary of the method: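 Cytotoxicity counter screen: CellTiter-Fluor signal (30 min, 37 C) in 4000 HepG2 cells/well carrying the DRE-luciferase reporter, following 24 h compound exposure at 37 C.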

[4] = molecular target: Peroxisome proliferator-activated receptor gamma (Homo sapiens) (UniProt P37231); experiment: qHTS assay to identify small molecule agonists of the peroxisome proliferator-activated receptor gamma (PPARg) signaling pathway (AID 743094; active = well fitted activation curve with a large enough effect in the signal ratio in the repeat runs, not every such curve was filed as active; the % refers to the signal ratio)
Summary of the method: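 GeneBLAzer PPARg UAS-bla HEK293H cells were plated, rested 5 h, then exposed to compounds for 17 h at 37C. Beta-lactamase activity was read by LiveBLAzer B/G FRET substrate fluorescence after 1 h at room temperature.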

[5] = molecular target: Peroxisome proliferator-activated receptor gamma (Homo sapiens) (UniProt P37231); experiment: qHTS assay to identify small molecule antagonists of the peroxisome proliferator-activated receptor gamma (PPARg) signaling pathway (AID 743191; calls by dose curve; note: series mostly up to about 63 µM; nearly all actives have a fitted effect of over 30% in size)
Summary of the method: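 Beta-lactamase reporter under UAS control in HEK293H PPARg-bla cells; compound treatment 17 h at 37C. Read-out: fluorescence intensity after 1 h room-temperature incubation with LiveBLAzer B/G FRET substrate.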

[6] = qHTS assay to identify small molecule antagonists of the peroxisome proliferator-activated receptor gamma (PPARg) signaling pathway - cell viability counter screen (AID 743194); conditions: Potency: co-treated with 50 nM rosiglitazone unless noted; note: nearly all actives have a fitted effect of over 55% in size
Summary of the method: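 Viability was measured as CellTiter-Glo luminescence in GeneBLAzer PPARg UAS-bla HEK293H cells. These cells had been exposed 17 h at 37 C to compounds together with rosiglitazone at 50 nM final, with the beta-lactamase readout taken in the same wells.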

[7] = qHTS assay for small molecule agonists of the antioxidant response element (ARE) signaling pathway (AID 743202; active = well fitted activation curve with a large enough effect in the signal ratio in the repeat runs, not every such curve was filed as active; the % refers to the signal ratio)
Summary of the method: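 An ARE-responsive beta-lactamase gene stably integrated in HepG2 cells serves as reporter. After 5 h plating and 16 h compound incubation at 37 C, fluorescence of the B/G FRET substrate was measured.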

[8] = qHTS assay for small molecule agonists of the antioxidant response element (ARE) signaling pathway - cell viability counter screen (AID 743203; calls by dose curve; note: nearly all actives have a fitted effect of over 55% in size)
Summary of the method: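 ARE-bla HepG2 cells were plated, rested 5 h at 37C/5% CO2, then exposed to compounds in DMSO for 16 h. Viability was read as CellTiter-Glo luminescence after 30 min at room temperature, in the same wells as the ARE screen.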

[9] = qHTS assay for small molecule activators of the heat shock response signaling pathway - cell viability counter screen (AID 743209); note: nearly all actives have a fitted effect of over 50% in size
Summary of the method: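 HSE-bla HeLa cells plated overnight, then exposed to Tox21 compounds (23 nL in DMSO) for 5 h at 37 C. After the bla reporter read, CellTiter-Glo was added in the same wells and luminescence read after 30 min at room temperature.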

[10] = qHTS assay to identify small molecule agonists of the peroxisome proliferator-activated receptor delta (PPARd) signaling pathway - cell viability counter screen (AID 743211); note: nearly all actives have a fitted effect of over 55% in size
Summary of the method: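 Luminescent ATP viability assay (CellTiter-Glo, 30 min RT) in UAS-bla HEK293H cells carrying the PPAR delta reporter construct, 3000 cells/well, after a 17 h compound treatment at 37 C.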

[11] = molecular target: Bile acid receptor (Homo sapiens) (UniProt Q96RI1); experiment: qHTS assay to identify small molecule antagonists of the farnesoid-X-receptor (FXR) signaling pathway (AID 743217; active = well fitted inhibition curve with a large enough effect in the signal ratio in the repeat runs, not every such curve was filed as active; the % refers to the signal ratio)
Summary of the method: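 FXR-UAS-bla HEK 293T cells (beta-lactamase reporter) given compound plus chenodeoxycholic acid (50 uM final), 16 h at 37C. LiveBLAzer B/G FRET substrate added for 2 h at room temperature; fluorescence read.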

[12] = qHTS assay to identify small molecule agonists of the farnesoid-X-receptor (FXR) signaling pathway - cell viability counter screen (AID 743218); note: nearly all actives have a fitted effect of over 45% in size
Summary of the method: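 FXR-UAS-bla HEK 293T cells exposed to compounds for 16 h at 37C. Cytotoxicity read in the same wells by CellTiter-Glo luminescence after 30 min at room temperature, following the beta-lactamase FRET read.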

[13] = molecular target: Bile acid receptor (Homo sapiens) (UniProt Q96RI1); experiment: qHTS assay to identify small molecule agonists of the farnesoid-X-receptor (FXR) signaling pathway (AID 743220; active = well fitted activation curve with a large enough effect in the signal ratio in the repeat runs, not every such curve was filed as active; the % refers to the signal ratio)
Summary of the method: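 Beta-lactamase reporter under UAS control in GeneBLAzer FXR HEK 293T cells (5000/well) measured with LiveBLAzer FRET substrate after 2 h at room temperature. Compound exposure lasted 16 h at 37C.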

[14] = qHTS assay to identify small molecule antagonists of the farnesoid-X-receptor (FXR) signaling pathway - cell viability counter screen (AID 743221; active = well fitted cell-killing curve with a large enough effect in the repeat runs, not every such curve was filed as active; note: nearly all actives have a fitted effect of over 50% in size)
Summary of the method: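 In GeneBLAzer FXR-UAS-bla HEK 293T cells stimulated with 50 uM chenodeoxycholic acid (final), compounds acted for 16 h at 37 C. Viability was assessed afterwards by CellTiter-Glo luminescence.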

[15] = molecular target: Vitamin D3 receptor (Homo sapiens) (UniProt P11473); experiment: qHTS assay to identify small molecule agonists of the vitamin D receptor (VDR) signaling pathway (AID 743222; calls by dose curve)
Summary of the method: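 VDR-bla cells plated 4 h at 37 C, then exposed to compounds for 16 h at 37 C. Beta-lactamase reporter activity measured by fluorescence after 2 h room-temperature loading with LiveBLAzer B/G FRET substrate.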

[16] = molecular target: Vitamin D3 receptor (Homo sapiens) (UniProt P11473); experiment: qHTS assay to identify small molecule antagonists of the vitamin D receptor (VDR) signaling pathway (AID 743223; active = well fitted inhibition curve with a large enough effect in the signal ratio in the repeat runs, not every such curve was filed as active; the % refers to the signal ratio)
Summary of the method: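 Agonist 1alpha,25-dihydroxyvitamin D3 (3 nM in well) was added with each compound to VDR-bla cells preincubated 4 h. Cells stood 16 h at 37C, then FRET substrate 2 h at room temperature; fluorescence intensity recorded.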

[17] = qHTS assay for small molecule activators of the heat shock response signaling pathway (AID 743210; active = well fitted activation curve with a large enough effect in the signal ratio in the repeat runs, with a control signal flat, not every such curve was filed as active; the % refers to the signal ratio;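 note: HeLa cells with beta-lactamase reporter driven by heat shock elements; series mostly up to about 63 µM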)
Summary of the method: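 In HSE-bla HeLa cells, 5 h compound incubation (37 C) precedes addition of LiveBLAzer B/G substrate; after 2.5 h at room temperature, fluorescence intensity indicates reporter induction.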

[18] = qHTS assay to identify small molecule antagonists of the peroxisome proliferator-activated receptor delta (PPARd) signaling pathway - cell viability counter screen (AID 743213); note: nearly all actives have a fitted effect of over 50% in size
Summary of the method: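 Cytotoxicity counter screen: CellTiter-Glo luminescence read 30 min after addition, in the same wells as the reporter assay. There, PPARd UAS-bla HEK293H cells (3000/well) were treated 17 h at 37 C with compound and 300 nM L165041.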

[19] = molecular target: Peroxisome proliferator-activated receptor delta (Homo sapiens) (UniProt Q03181); experiment: qHTS assay to identify small molecule agonists of the peroxisome proliferator-activated receptor delta (PPARd) signaling pathway (AID 743212; calls by dose curve)
Summary of the method: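 HEK293H UAS-bla reporter cells, human PPARd system; compounds delivered in DMSO after 5 h plating, then at 37 C. Beta-lactamase FRET read, 2 h RT substrate step.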

[20] = molecular target: Peroxisome proliferator-activated receptor delta (Homo sapiens) (UniProt Q03181); experiment: qHTS assay to identify small molecule antagonists of the peroxisome proliferator-activated receptor delta (PPARd) signaling pathway (AID 743215; active = well fitted inhibition curve with a large enough effect in the signal ratio in the repeat runs, not every such curve was filed as active; the % refers to the signal ratio;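 note: cells stimulated with agonist L165041 at 300 nM final during compound exposure; series mostly up to about 62 µM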)
Summary of the method: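 PPARd-bla HEK293H cells (UAS-bla reporter) preincubated 5 h, then given compound plus 300 nM final L165041 agonist for 17 h at 37 C. Beta-lactamase activity read by LiveBLAzer B/G FRET substrate fluorescence after 2 h at room temperature.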

Measured: Potency

Chain of Bile acid receptor (Homo sapiens) (Q96RI1 whole entry, looked up): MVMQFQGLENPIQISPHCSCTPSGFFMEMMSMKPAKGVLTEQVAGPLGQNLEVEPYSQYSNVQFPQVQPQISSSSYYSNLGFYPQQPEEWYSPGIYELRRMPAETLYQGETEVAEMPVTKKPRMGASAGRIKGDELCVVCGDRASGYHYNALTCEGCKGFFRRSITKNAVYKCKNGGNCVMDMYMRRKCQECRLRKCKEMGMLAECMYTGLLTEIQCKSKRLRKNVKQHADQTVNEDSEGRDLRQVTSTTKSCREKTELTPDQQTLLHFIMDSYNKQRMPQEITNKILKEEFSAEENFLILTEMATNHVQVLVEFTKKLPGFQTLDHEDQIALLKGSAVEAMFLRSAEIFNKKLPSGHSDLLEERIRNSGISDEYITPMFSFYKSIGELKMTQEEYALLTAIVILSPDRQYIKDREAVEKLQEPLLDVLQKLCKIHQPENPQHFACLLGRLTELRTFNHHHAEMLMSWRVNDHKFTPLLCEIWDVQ
Chain of Peroxisome proliferator-activated receptor delta (Homo sapiens) (Q03181 whole entry, looked up): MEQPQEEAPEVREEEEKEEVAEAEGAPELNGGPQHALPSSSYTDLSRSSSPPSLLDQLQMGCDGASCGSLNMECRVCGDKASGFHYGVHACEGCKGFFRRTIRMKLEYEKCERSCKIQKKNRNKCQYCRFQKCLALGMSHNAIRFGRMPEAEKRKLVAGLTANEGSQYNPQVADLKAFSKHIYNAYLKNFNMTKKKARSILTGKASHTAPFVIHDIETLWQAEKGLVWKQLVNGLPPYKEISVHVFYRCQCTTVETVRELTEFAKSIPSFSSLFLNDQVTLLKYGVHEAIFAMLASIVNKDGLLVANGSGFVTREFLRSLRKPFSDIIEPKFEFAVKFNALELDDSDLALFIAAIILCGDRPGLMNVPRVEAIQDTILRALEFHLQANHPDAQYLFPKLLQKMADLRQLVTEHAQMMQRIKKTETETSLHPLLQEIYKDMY
Chain of Vitamin D3 receptor (Homo sapiens) (P11473 whole entry, looked up): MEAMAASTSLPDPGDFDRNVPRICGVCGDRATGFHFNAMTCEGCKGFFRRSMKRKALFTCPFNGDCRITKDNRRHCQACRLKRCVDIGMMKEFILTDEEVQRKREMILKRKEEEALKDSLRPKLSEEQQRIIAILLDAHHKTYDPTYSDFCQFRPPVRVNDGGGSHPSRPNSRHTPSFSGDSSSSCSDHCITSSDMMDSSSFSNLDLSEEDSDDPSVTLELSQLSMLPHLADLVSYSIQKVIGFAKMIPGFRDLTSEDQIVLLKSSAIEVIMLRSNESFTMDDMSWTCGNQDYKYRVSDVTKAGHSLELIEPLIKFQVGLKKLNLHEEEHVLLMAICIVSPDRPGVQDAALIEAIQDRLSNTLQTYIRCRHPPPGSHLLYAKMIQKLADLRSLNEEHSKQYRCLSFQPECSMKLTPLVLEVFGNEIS
Chain of Peroxisome proliferator-activated receptor gamma (Homo sapiens) (P37231 whole entry, looked up): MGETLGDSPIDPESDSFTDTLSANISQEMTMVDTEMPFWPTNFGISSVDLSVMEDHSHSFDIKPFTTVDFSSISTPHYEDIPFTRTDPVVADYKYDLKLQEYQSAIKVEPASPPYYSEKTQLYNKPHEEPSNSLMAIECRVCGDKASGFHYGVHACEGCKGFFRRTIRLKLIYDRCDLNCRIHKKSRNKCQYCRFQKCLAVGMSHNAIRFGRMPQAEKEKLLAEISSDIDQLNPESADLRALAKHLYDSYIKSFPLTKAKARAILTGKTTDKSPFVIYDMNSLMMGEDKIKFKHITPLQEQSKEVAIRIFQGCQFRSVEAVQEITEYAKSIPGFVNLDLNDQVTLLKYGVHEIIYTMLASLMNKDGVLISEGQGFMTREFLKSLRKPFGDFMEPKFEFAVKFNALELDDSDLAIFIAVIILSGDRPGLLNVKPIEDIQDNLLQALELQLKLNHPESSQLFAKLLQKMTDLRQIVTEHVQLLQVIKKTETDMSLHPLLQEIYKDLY
Chain of Aryl hydrocarbon receptor (Homo sapiens) (P35869 whole entry, looked up): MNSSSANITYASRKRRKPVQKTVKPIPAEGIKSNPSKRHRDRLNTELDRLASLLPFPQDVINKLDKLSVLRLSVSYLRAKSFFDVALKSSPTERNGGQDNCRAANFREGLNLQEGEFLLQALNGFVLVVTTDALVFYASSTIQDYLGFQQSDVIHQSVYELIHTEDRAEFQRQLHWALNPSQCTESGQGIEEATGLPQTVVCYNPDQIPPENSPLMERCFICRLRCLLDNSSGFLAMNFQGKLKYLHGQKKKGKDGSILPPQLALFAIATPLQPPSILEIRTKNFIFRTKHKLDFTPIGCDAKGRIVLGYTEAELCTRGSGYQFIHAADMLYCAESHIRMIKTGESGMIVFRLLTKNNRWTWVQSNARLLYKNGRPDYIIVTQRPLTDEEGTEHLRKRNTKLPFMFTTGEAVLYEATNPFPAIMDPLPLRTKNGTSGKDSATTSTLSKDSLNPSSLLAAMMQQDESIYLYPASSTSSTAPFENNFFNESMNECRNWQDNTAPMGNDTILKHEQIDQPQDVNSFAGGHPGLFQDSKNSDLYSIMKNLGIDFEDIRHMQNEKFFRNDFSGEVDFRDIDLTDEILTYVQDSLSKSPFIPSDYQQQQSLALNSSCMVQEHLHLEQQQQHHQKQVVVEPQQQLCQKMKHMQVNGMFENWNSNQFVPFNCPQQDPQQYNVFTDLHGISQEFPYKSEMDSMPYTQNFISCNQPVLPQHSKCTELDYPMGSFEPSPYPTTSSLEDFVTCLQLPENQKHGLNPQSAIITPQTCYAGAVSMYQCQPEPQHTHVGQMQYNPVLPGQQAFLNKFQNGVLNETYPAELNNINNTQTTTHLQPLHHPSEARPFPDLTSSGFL

CC(C)c1ccc(C(C)C)cc1
inactive: [1] | [2] | [3] | [4] | [5] | [6] | [7] | [8] | [9] | [10] | [11] | [12] | [13] | [14] | [15] | [16]

CC1(C)C(=O)N(Cl)C(=O)N1Cl
inactive: [1] | [2] | [3] | [4] | [5] | [6] | [7] | [8] | [9] | [17] | [10] | [18] | [12] | [14] | [15] | [16]

COc1ccc(N)c(OC)c1
inactive: [1] | [2] | [3] | [4] | [5] | [6] | [7] | [8] | [9] | [17] | [10] | [19] | [18] | [12] | [14] | [15] | [16]

COc1c(Cl)ccc(Cl)c1C(=O)O
inactive: [1] | [2] | [3] | [4] | [5] | [6] | [7] | [8] | [9] | [17] | [10] | [19] | [18] | [20] | [12] | [14] | [15] | [16]

CC(COCC(C)OC(=O)c1ccccc1)OC(=O)c1ccccc1 (stereo unspecified)
inactive: [1] | [2] | [3] | [4] | [5] | [6] | [7] | [8] | [9] | [10] | [19] | [20] | [11] | [12] | [13] | [14] | [15] | [16]

O=C(Cl)c1ccc(C(=O)Cl)cc1
inactive: [1] | [2] | [3] | [4] | [5] | [6] | [7] | [8] | [9] | [17] | [10] | [19] | [18] | [20] | [12] | [14] | [15] | [16]

NC(=O)c1ncn([C@@H]2O[C@H](CO)[C@@H](O)[C@H]2O)n1
inactive: [1] | [2] | [3] | [4] | [5] | [6] | [7] | [8] | [9] | [17] | [10] | [19] | [18] | [20] | [12] | [14]

OCC(O)CS (stereo unspecified)
inactive: [1] | [2] | [3] | [4] | [5] | [6] | [7] | [8] | [9] | [17] | [10] | [19] | [20] | [12] | [14] | [15] | [16]

CN1CCCC1=O
inactive: [1] | [2] | [3] | [4] | [5] | [6] | [7] | [8] | [9] | [10] | [18] | [12] | [14] | [15] | [16]
